21 compounds from PubChem BioAssay (NCI) can be followed below.

Holding throughout (experiment): NCI-60 one-dose screen, 48 h (100 = growth as untreated, 0 = no growth, -100 = all killed)
In experiment [1] the test system is T-47D breast. Conditions: 10 µM.
Experiment [2] has as its system MDA-MB-435 melanoma. Conditions: 10 µM.
In experiment [3] the test system is SW-620 colon. Conditions: 10 µM.
Experiment [4] relates to MCF7 breast. Conditions: 10 µM unless noted.
The subject of experiment [5] is HCT-116 colon. Conditions: 10 µM.
For experiment [6], the system named is HCC-2998 colon. Conditions: 10 µM.
Experiment [7] has as its system KM12 colon. Conditions: 10 µM.
For experiment [8], the system named is BT-549 breast. Conditions: 10 µM.

The structures appear in SMILES notation. The panel holds about 83,000 compounds, 20% with a hit somewhere; the sample as a whole holds those more often.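 Plates (96-well) were seeded with cells, treated with compound at one concentration, and incubated for 48 hours before percent growth was determined.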 A number with no mark means an inactive call. The source made the active and inactive calls. The calls were made as follows: active = growth percent below 10; inactive = the rest.

As to `CCCCN(CCCC)CCCO`, the growth was 107% in experiment [1]; 117% in experiment [2]; 120% in experiment [3]; 96.7% in experiment [4]; 110% in experiment [5]; 94.1% in experiment [6]. In addition, the growth in experiment [7] is 104%.

As to `Cc1c(C(=O)O)c(=O)n(-c2ccccc2)n1C`, the growth in experiment [1] was 98.8%; in experiment [8], 114%; in experiment [2] it was 107%; in experiment [4] it was 112%; in experiment [5] it was 113%; in experiment [6], 106%. The growth in experiment [7] is 120%.

Regarding `Cc1cc(C)c(N)c(S(=O)(=O)O)c1`, the growth in experiment [1] was 93.2%; in experiment [2], 98.9%; in experiment [3] it was 111%; in experiment [4], 92.1%; in experiment [5], 93.6%; in experiment [6] it was 91.2%. Further, in experiment [7], the growth was 115%.

In the case of `Cc1cc(OCCO)cc(C)c1Cl`, the growth in experiment [1] is 111%; in experiment [8] it was 116%; in experiment [3], 107%; in experiment [4], 110%; in experiment [5], 101%; in experiment [6], 102%. Further, the growth in experiment [7] was 107%.

With `CCCC(=O)Nc1ccc2c(c1)CN1C(=O)c3ccccc3C1=N2`, the growth was 101% in experiment [1]; 106% in experiment [2]; 105% in experiment [3]; 96% in experiment [4]; 102% in experiment [5]; 85.4% in experiment [6]. Besides, in experiment [7], the growth is 97.5%.

On to `NC(C(=O)O)c1ccc([N+](=O)[O-])cc1` (stereo unspecified), for which the growth in experiment [1] is 99.3%; in experiment [2] it was 111%; in experiment [3] it was 109%; in experiment [4], 95.3%; in experiment [5], 105%; in experiment [6], 111%. The growth in experiment [7] was 99.4%.

For the compound `O=C1C[C@H](c2ccccc2)[C@H](c2ccccc2)C1`, the growth in experiment [1] is 99.1%; in experiment [2] it was 108%; in experiment [3] it was 109%; in experiment [4], 99.1%; in experiment [5] it was 99.1%; in experiment [6], 104%. Further, the growth in experiment [7] is 115%.

Take `O=C(O)c1ccc(S(=O)(=O)O)cc1`: the growth in experiment [1] is 106%; in experiment [2], 114%; in experiment [3] it was 104%; in experiment [4] it was 96.2%; in experiment [5], 108%; in experiment [6] it was 105%. For the same compound, the growth in experiment [7] was 109%.

Turning to `NCCCN`, the growth in experiment [1] was 98.6%; in experiment [2], 109%; in experiment [3], 104%; in experiment [4], 96.7%; in experiment [5] it was 109%; in experiment [6], 112%. The growth in experiment [7] was 107%.

Regarding `Cc1cc(C(O)(c2ccc(Nc3ccccc3)cc2)c2ccc(Nc3ccc(S(=O)(=O)O)cc3)cc2)ccc1N` (stereo unspecified), the growth in experiment [1] is -5.86% (active); in experiment [2] it was -67.4% (active); in experiment [3], -32.6% (active); in experiment [4], -3.23% (active); in experiment [5], 6.56% (active); in experiment [6] it was -20.5% (active). Besides, the growth in experiment [7] was 4.39% (active).

As for `COc1cc(C(=O)NC(=S)Nc2ccc3ccccc3c2)cc(OC)c1OC`, the growth in experiment [1] was 91.2%; in experiment [8], 121%; in experiment [3], 74%; in experiment [4] it was 93.2%; in experiment [5], 104%; in experiment [6], 99.5%. For the same compound, the growth in experiment [7] is 95.5%.

Turning to `CN(C)C(C)(C)CC(C)(C)C`, the growth in experiment [1] is 104%; in experiment [2] it was 109%; in experiment [3], 101%; in experiment [4] it was 101%; in experiment [5], 100%; in experiment [6], 109%. Also, the growth in experiment [7] was 93.6%.

`OCC(O)C(O)C(O)C(O)/C=N/O` (stereo unspecified): the growth was 87.4% in experiment [1]; 108% in experiment [2]; 99.6% in experiment [3]; 96.3% in experiment [4]; 91.3% in experiment [5]; 102% in experiment [6]. In addition, the growth in experiment [7] was 101%.

As to `Cc1nc2ccccc2c(C(=O)O)c1O`, the growth in experiment [1] is 91.3%; in experiment [2] it was 112%; in experiment [3], 110%; in experiment [4], 103%; in experiment [5], 88.3%; in experiment [6], 89%. Moreover, in experiment [7], the growth is 120%.

With `CCOC(=O)CSc1c([N+](=O)[O-])ncn1C`, the growth in experiment [1] is 101%; in experiment [2], 101%; in experiment [3] it was 103%; in experiment [4] it was 88.2%; in experiment [5], 103%; in experiment [6], 107%. Besides, the growth in experiment [7] is 96.2%.

For `O=C1OC(=O)C2C1C1(Cl)C(Cl)=C(Cl)C2(Cl)C2C(=O)OC(=O)C21` (stereo unspecified), the growth in experiment [1] was 95.4%; in experiment [2], 101%; in experiment [3], 113%; in experiment [4], 95.8%; in experiment [5] it was 102%; in experiment [6], 108%. In addition, in experiment [7], the growth was 106%.

In the case of `CCCC(C)OCC(=O)O` (stereo unspecified), the growth in experiment [1] is 126%; in experiment [2], 108%; in experiment [3] it was 101%; in experiment [4], 99.9%; in experiment [5] it was 101%; in experiment [6], 106%. The growth in experiment [7] is 101%.

With `Cc1cc(N2CCC(N3CCCC3)CC2)nc(/N=C(\N)Nc2ccc(Cl)c(Cl)c2)n1`, the growth in experiment [1] is 106%; in experiment [2], -98.6% (active); in experiment [3], -56% (active); in experiment [4], -44.7% (active); in experiment [5] it was -93.3% (active); in experiment [6] it was -82.2% (active). In addition, the growth in experiment [7] was 9.92% (active).

Regarding `COc1cccc(/C=N/NC(=S)NC2CC3CCC2C3)c1O` (stereo unspecified), the growth was 35.7% in experiment [1]; 76.4% in experiment [2]; 57.9% in experiment [3]; 37.8% in experiment [4]; 24.8% in experiment [5]; 96.3% in experiment [6]. Further, the growth in experiment [7] is 69.1%.

With `O=C(O)/C=C/C(=O)NCc1ccccc1`, the growth in experiment [1] was 98.5%; in experiment [2] it was 101%; in experiment [3] it was 109%; in experiment [4], 91.9%; in experiment [5] it was 106%; in experiment [6] it was 95.7%. In experiment [7], the growth was 104%.

`CCn1c(=O)n(C)c2c(=O)n(C)c(=O)n(C)c21`: the growth in experiment [1] is 98%; in experiment [2] it was 98.6%; in experiment [3], 107%; in experiment [4], 103%; in experiment [5], 109%; in experiment [6] it was 87.8%.
